PubChem BioAssay AID1159580 (chemical genetic matrix, 2015)
About 2,000 (36%) of roughly 5,500 compounds were called active. Not shown: some 18% with an inconclusive outcome. Cut-off read from the data, not from the text of the source: active = normalized growth mostly below about 0.91 (no sharp cut-off); inconclusive = no clear call, values can overlap the other calls; inactive = mostly above about 0.92. The list shows a part of the results.

Test: chemical genetic growth profiling, strain panel (AID 1159580);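 note: tested at 20 µM; growth read once vehicle control cultures reached saturation at 30 °C; 1 = growth at the plate median or of vehicle wells; lower values mean less growth of the strain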
Details: S. cerevisiae deletion strains, growth OD

Measured: normalized growth

CCc1cccc(N(C)C(N)=Nc2cccc3ccccc23)c1
inactive: locus YAL040C, strain CLN3, active compounds read low 0.98 | locus YCL061C, strain MRC1 (second series), active compounds read low 0.989 | locus YDR150W, strain NUM1, active compounds read low 0.998 | locus YER002W, strain NOP16, active compounds read low 1.03 | locus YGR078C, strain PAC10, active compounds read low 0.97 | locus YJR075W, strain HOC1, active compounds read low 0.983 | locus YNL175C, strain NOP13, active compounds read low 1.03 | locus YNL197C, strain WHI3, active compounds read low 1 | locus YNL224C, strain SQS1, active compounds read low 0.993 | locus YOR083W, strain WHI5 (second series), active compounds read low 0.931 | locus YPL241C, strain CIN2, active compounds read low 0.989
